Compound activity (PubChem)
A selection: hits, their analogues and other compounds. The true share with any hit is near 1.1%.
SARS 3CLpro inh-1 = SARS-CoV 3CLpro protease inhibitors, primary screen, biochemical, quenched FRET; Replicase polyprotein 1ab (Severe acute respiratory syndrome coronavirus), P0C6X7; recombinant SARS-CoV 3CLpro, quenched FRET peptide cleavage; inhibition, % at 6 µM; 290,000 tested, 0.14% active; in the data active means inhibition above about 12%
VHR inh abs = VHR1 phosphatase inhibitors, primary screen, biochemical, absorbance, uHTS. Dual specificity protein phosphatase 3 (Homo sapiens), P51452. recombinant VHR phosphatase, pNPP absorbance. inhibition, % at 13.3 µM. 290,000 tested, 0.52% active. AID 1654, 2009; in the data active means inhibition above about 50%
Target sequence (P51452 whole entry, looked up): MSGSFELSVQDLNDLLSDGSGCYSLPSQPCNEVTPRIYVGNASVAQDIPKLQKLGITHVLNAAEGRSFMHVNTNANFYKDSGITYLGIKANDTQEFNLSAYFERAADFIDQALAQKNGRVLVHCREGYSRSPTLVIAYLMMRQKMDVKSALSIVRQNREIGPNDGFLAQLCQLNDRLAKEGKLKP
BJeLR viability = MLPCN primary cell-based screen for lethality selective to Ras in HRASV12 cells; 300,000 tested, 0.17% active; BJeLR (HRASV12) viability, CellTiter-Glo ATP luminescence, 48 h; inhibition, % (concentration not given with the values); AID 1554, 2009; in the data active means inhibition above about 50%
PrPC surface inh = inhibitors of human cell surface prion protein PrPC, primary screen, cell-based, TR-FRET | 370,000 tested, 0.43% active | AID 720596, 2013 | TR-FRET read-out | inhibition, % at 13.8 µM | Major prion protein (Homo sapiens), P04156; in the data active means inhibition above about 24%; further: 0% = median of the test wells and 100% = reference compound wells
SARS 3CLpro inh-2 = confirmation of SARS coronavirus 3C-like protease inhibitors, retest, confirmation, biochemical; shares compounds with SARS 3CLpro inh-1; QFRET protease activity assay, 3CLpro; inhibition, % at 6 µM; 380 tested, 36% active; in the data active means inhibition above about 13%
* hit, by the source's call; x = no result shown.

SMILES | SARS 3CLpro inh-1 | VHR inh abs | BJeLR viability | PrPC surface inh | SARS 3CLpro inh-2
CN(C)CCCNS(=O)(=O)c1ccc(-n2nnc3ccccc32)c([N+](=O)[O-])c1 | 2.7 | 58.5* | -9.3 | -45.7 | x
O=C(O)c1ccccc1NS(=O)(=O)c1ccc(NNC(=S)Nc2ccc(OC(F)F)cc2)c([N+](=O)[O-])c1 | 12.5* | 9.8 | 7.5 | -35.8 | 3.4
COc1ccccc1N=Nc1nc(-c2ccccc2)c(-c2ccccc2)[nH]1 | -1.8 | 7.6 | -2.9 | -13.9 | x
O=C(O)CCCCCN1C(=O)C2CCCCC2C1=O (stereo unspecified) | 5.0 | 26.3 | 4.9 | 3.8 | x
Cc1ccc(OCCNC(=O)c2cc(=O)[nH]c3ccccc23)cc1 | 2.8 | 10.6 | 9.2 | 0.2 | x
CC(C)c1ccc(N(C(=O)c2ccco2)C(C(=O)NC2CCCC2)c2ccncc2)cc1 (stereo unspecified) | 6.7 | 33.9 | 2.1 | 7.5 | x
O=C(Cn1nnc2ccccc21)c1ccc([N+](=O)[O-])cc1 | 4.5 | 3.3 | -2.2 | -15.9 | x
Cc1ccc(S(=O)(=O)N2C3CC(c4ccccc4)N(S(=O)(=O)c4cccc(Cl)c4)CC3C(=O)C[C@H]2c2ccccc2)cc1 (stereo partly specified) | x | x | x | -0.4 | x
O=C(c1cc(=O)[nH]c2ccccc12)N1CCN(c2ccccc2)CC1 | 32.3* | -15.2 | 5.3 | 6.0 | 31.4*
CCCn1c(N)c(N(CCOC)C(=O)c2ccc(S(=O)(=O)N3CCOCC3)cc2)c(=O)[nH]c1=O | x | x | x | 6.2 | x
COc1cccc(C2NC(=S)N(Cc3ccc(Br)cc3)C(C)=C2C(C)=O)c1 (stereo unspecified) | x | x | x | 10.1 | x
S=c1nc(COc2ccccc2)[nH]c2ccccc12 | 0.7 | 16.5 | -5.9 | 14.2 | x
C[C@@H]1NC(=O)c2cc([N+](=O)[O-])cc(I)c2NCCCC[C@@H](C(N)=O)NC(=O)[C@H](CC(N)=O)NC1=O | 14.5* | 7.6 | x | x | 5.6
CC(C)c1nc(SCC(=O)NC2CCCCC2)c2ccccc2n1 | 1.9 | 10.2 | -8.1 | 3.4 | x
O=C(COC(=O)/C=C/c1ccco1)NCCN1C(=O)CSC1=O | x | x | x | 2.5 | x
Cc1ccc(-n2nnnc2SCC(=O)NC(C(=O)O)(c2ccccc2)c2ccccc2)cc1C | 14.2* | -4.6 | -5.3 | -3.8 | 4.2
C#CCNC(=O)C[C@H]1C[C@@]2(C(=O)OC)C(=C[C@H](C(C)C)O[C@@H]2C2CC2)N(CCCCCCCC)C1=O | x | x | x | -1.1 | x
CCn1cc(C(=O)NC(=S)Nc2ccccc2[N+](=O)[O-])cn1 | 12.8* | -9.1 | 2.8 | -11.1 | -4.7
O=C(O)CSCC(=O)N(Cc1ccccc1)c1nc(-c2ccccc2)c(-c2ccccc2)s1 | 12.5* | 16.6 | -6.9 | 7.2 | 5.5
CCOc1ccc(N(CC(=O)Nc2ccc(CC)cc2)S(=O)(=O)c2c(C)[nH]c(=O)[nH]c2=O)cc1 | 14.5* | -9.0 | 1.1 | -3.6 | -2.0
Cn1cc(Cc2ccc(C(=O)N3CCCCC3)cn2)c2ccccc21 | x | x | x | 0.9 | x
COC(=O)[C@@H](Cc1c[nH]c2ccccc12)NC(=O)c1cc(=O)[nH]c2ccccc12 | 13.6* | 21.7 | 6.1 | 2.1 | 2.3
Cc1ccccc1OCC(=O)OCC(=O)Nc1cc(S(=O)(=O)N2CCCCC2)ccc1Cl | x | x | -6.0 | 10.2 | x
CCc1noc2c1/C(=N\O)CC(c1ccccc1)C2 (stereo unspecified) | 5.7 | 15.9 | 2.2 | 10.0 | x
CN1c2ccccc2Sc2cc(N)ccc21 | 4.4 | 55.0* | 6.0 | 1.5 | x
SMILES | SARS 3CLpro inh-1 | VHR inh abs | BJeLR viability | PrPC surface inh | SARS 3CLpro inh-2
CCC(Oc1ccccc1C)C(=O)N1CCCN(C)CC1 (stereo unspecified) | 0.1 | -12.0 | -17.0 | -11.2 | x
CCOC(=O)[C@]12CCCC=C1N(CCC1=CCCCC1)C(=O)[C@H](CC(=O)NCc1ccc(C)o1)C2 | x | x | x | 1.2 | x
O=[N+]([O-])c1ccccc1/C=C/C=N/n1c(-c2ccco2)n[nH]c1=S | 15.3* | 14.9 | -0.6 | -18.7 | 4.1
CCc1nc(N2CCN(C(=O)CCl)CC2)c2c3c(sc2n1)CC(C)CC3 (stereo unspecified) | 37.7* | -22.9 | 38.3 | -5.8 | 63.2*
CCc1cc(=O)oc2cc(OC(=O)c3ccco3)ccc12 | 68.3* | 6.2 | 1.0 | 2.1 | 71.5*
COc1ccc(C(=O)Nn2cnc3scc(-c4cccs4)c3c2=O)c(O)c1 | 13.6* | x | -2.0 | -0.5 | 6.3
O=C1N/C(=N/S(=O)(=O)Cc2ccccc2)S/C1=C/c1ccc2c(c1)OCO2 | 12.6* | 25.5 | -3.1 | 1.8 | 2.3
CCCNC(=O)C[C@H]1CC[C@@H]2[C@H](COC[C@@H](O)CN2C(=O)c2ccccn2)O1 | x | x | x | 3.5 | x
Cc1cc(Br)c(NC(=O)COn2nnc3ccc(S(C)(=O)=O)cc32)c(Br)c1 | 12.5* | 14.4 | -3.7 | 1.6 | 8.5
CCOc1ccc(C(C(=O)Nc2ccc(F)cc2)N(C(=O)Cn2nnc3ccccc32)C2CC2)cc1 (stereo unspecified) | 4.9 | 10.2 | -0.1 | -0.4 | x
CCC1CN(C(=O)NCc2ccc(C)cc2)c2cc(Cl)ccc2O1 (stereo unspecified) | 6.7 | -11.9 | 1.4 | -2.1 | x
O=c1[nH]c(C2CCN(S(=O)(=O)c3ccc(S(=O)(=O)NC4CC4)cc3)CC2)nc2c1nnn2Cc1ccc(F)cc1 | 6.0 | 59.1* | -0.6 | -0.2 | x
OC(c1ccccc1)(c1ccccc1)C1CCN(CCCOc2cccc(Cl)c2)CC1 | x | x | x | -19.1 | x
O=C(CSc1ccccn1)Nc1nonc1[N+](=O)[O-] | 41.1* | -6.0 | 23.0 | 4.5 | 48.8*
O=C(CCS(=O)(=O)c1ccccc1)N1CCN(c2ccc(F)cc2)CC1 | 12.6* | -0.2 | -5.4 | -6.5 | -0.5
CCOC(=O)c1c(C)n(S(=O)(=O)c2ccc(C)cc2)c2ccc(O)c(C(=O)O)c12 | 13.0* | 31.7 | -0.7 | -1.2 | 1.3
CCOC(=O)c1c(NC(=O)CCl)sc(CN(C)C)c1-c1ccccc1 | 31.4* | 26.2 | 0.4 | -0.1 | 58.8*
Cc1[nH]n(-c2ccccc2)c(=O)c1N=Nc1c(Cl)cccc1Cl | 1.7 | 58.7* | -0.6 | x | x
N#Cc1ccc2nc(-c3ccc(CN4CCC(n5c(=O)[nH]c6ccccc65)CC4)cc3)c(-c3ccccc3)nc2c1 | x | x | x | -5.0 | x
Fc1cccc(CNCc2ccc3c(c2)OCO3)c1 | 0.8 | 13.9 | -0.9 | -6.6 | x
CC(C)(C)c1cccc(N/C(=C\C(=O)c2ccccc2)c2ccccc2)c1 | x | x | x | 2.7 | x
CCC(C)c1ccc(N(C(=O)c2ccco2)C(C(=O)NC2CCCC2)c2cccnc2)cc1 (stereo unspecified) | 74.9* | 1.1 | 4.1 | 3.7 | 74.9*
Cc1cc(C)n(-c2nc3ccccc3c(=O)n2OCC#N)n1 | -3.2 | 27.4 | 13.5 | 20.9 | x
